Consider four molecules from PubChem BioAssay (EPA / NIEHS).

For orientation: AC50 means the concentration giving half of the maximal activity seen.

Holding throughout (settings): mRNA level, 48 h; actives raise or lower the signal
Read-out in assay [1]: Lipoprotein lipase (LPL), LPL (gene 4023)
Description: LTEA_HepaRG_LPL: Life Technologies and Expression Analysis (LTEA) Assay for Lipoprotein lipase (LPL) using HepaRG (AID 2283515). Summed up: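 Differentiated HepaRG cells, plated 48 h, then exposed 48 h in serum-free induction medium to 8 concentrations (top 100 uM, half-log steps) in 0.5% DMSO, duplicate. LPL mRNA measured by qRT-PCR, normalized to ACTB, GAPDH and POLR2A.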

Read-out in assay [2]: MicroRNA 122 (MIR122), gene 406906
Description: LTEA_HepaRG_MIR122: Life Technologies and Expression Analysis (LTEA) Assay for MicroRNA 122 (MIR122) using HepaRG (AID 2283516). Note: the transcript read is the microRNA miR-122. Summed up:
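HepaRG plated 48 h, switched to serum-free induction medium, then treated in duplicate for 48 h (100 uM top, half-log steps, 0.5% DMSO vehicle). RNA isolated, qRT-PCR performed, concentration-response fitted both directions relative to DMSO.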

Read-out in assay [3]: matrix metalloproteinase-3 (MMP3), MMP3 (gene 4314)
Description: LTEA_HepaRG_MMP3: Life Technologies and Expression Analysis (LTEA) Assay for matrix metalloproteinase-3 (MMP3) using HepaRG (AID 2283519). Summed up:
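HepaRG cells (~100,000/well) in serum-free induction medium were dosed in duplicate for 48 h with an 8-point half-log series from 100 uM, 0.5% DMSO. MMP3 mRNA was quantified by Fluidigm TaqMan qRT-PCR, normalized to three housekeeping genes.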

Read-out in assay [4]: Paternally Expressed 10 (PEG10), PEG10 (gene 23089)
Description: LTEA_HepaRG_PEG10: Life Technologies and Expression Analysis (LTEA) Assay for Paternally Expressed 10 (PEG10) using HepaRG (AID 2283520). Summed up:
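HepaRG, 48 h post-plating → serum-free induction medium → 48 h chemical exposure (duplicate, 8-pt, max 100 uM, half-log, 0.5% DMSO) → lysis in RLT → TaqMan qRT-PCR for PEG10, ACTB/GAPDH/POLR2A normalisation.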

Read-out in assay [5]: Protein phosphatase 2A (PPP2R4), PTPA (gene 5524)
Description: LTEA_HepaRG_PPP2R4: Life Technologies and Expression Analysis (LTEA) Assay for Protein phosphatase 2A (PPP2R4) using HepaRG (AID 2283522). Summed up:
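Readout is PPP2R4 transcript level by microfluidic qRT-PCR after 48 h chemical treatment of human HepaRG liver cells. Concentrations spanned 100 uM downward in half-log steps; gain or loss of signal was fitted relative to DMSO.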

Read-out in assay [6]: solute carrier (SLC22A1), SLC22A1 (gene 6580)
As to the kind of experiment: LTEA_HepaRG_SLC22A1: Life Technologies and Expression Analysis (LTEA) Assay for solute carrier (SLC22A1) using HepaRG (AID 2283524). The method in brief:
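Differentiated human HepaRG cells in serum-free induction medium, exposed 48 h in duplicate to 8-point half-log series from 100 µM top in 0.5% DMSO. SLC22A1 mRNA by TaqMan qRT-PCR normalized to ACTB, GAPDH, POLR2A; bidirectional fit versus DMSO.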

Read-out in assay [7]: NAD(P)H dehydrogenase [quinone] 1 (NQO1), NQO1 (gene 1728)
As to the kind of experiment: LTEA_HepaRG_NQO1: Life Technologies and Expression Analysis (LTEA) Assay for NAD(P)H dehydrogenase [quinone] 1 (NQO1) using HepaRG (AID 2283526). The method in brief: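 HepaRG, 48 h post-plating → serum-free induction medium → test chemical 48 h (duplicate, 100 uM top, half-log x8, 0.5% DMSO) → RNA isolation → qRT-PCR, ACTB/GAPDH/POLR2A normalization; bidirectional curve fit vs DMSO baseline.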

Read-out in assay [8]: Nuclear factor erythroid 2-related factor 2 (Homo sapiens) (UniProt Q16236)
As to the kind of experiment: LTEA_HepaRG_NFE2L2: Life Technologies and Expression Analysis (LTEA) Assay for Nuclear factor erythroid 2-related factor 2 (NFE2L2) Transcription Factor using HepaRG (AID 2283527).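 For outcome: TaqMan qRT-PCR transcript level normalised to ACTB GAPDH and POLR2A housekeeping genes.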 Summed up:
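Differentiated human HepaRG cells, serum-free induction medium, exposed 48 h in duplicate to eight half-log concentrations up to 100 uM in 0.5% DMSO. NFE2L2 mRNA by Fluidigm TaqMan qRT-PCR, normalised to ACTB, GAPDH, POLR2A; bidirectional change versus DMSO.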

Read-out in assay [9]: succinate dehydrogenase complex iron sulfur subunit B (SDHB), SDHB (gene 6390)
Description: LTEA_HepaRG_SDHB: Life Technologies and Expression Analysis (LTEA) Assay for succinate dehydrogenase complex iron sulfur subunit B (SDHB) using HepaRG (AID 2283528). The method in brief: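 Readout is SDHB transcript level by qRT-PCR, normalised to three housekeeping genes and fitted bidirectionally against 0.5% DMSO vehicle. Human HepaRG cells were treated for 48 h at up to 100 uM.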

Read-out in assay [10]: Signal transducer and activator of transcription 3 (Homo sapiens) (UniProt P40763)
As to the kind of experiment: LTEA_HepaRG_STAT3: Life Technologies and Expression Analysis (LTEA) Assay for Signal transducer and activator of transcription (STAT3) using HepaRG (AID 2283529). Summed up: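 Differentiated HepaRG cells, serum-free induction medium, dosed 48 h in duplicate, 8 half-log concentrations from 100 uM in 0.5% DMSO. STAT3 mRNA by qRT-PCR, normalised to ACTB, GAPDH, POLR2A; bidirectional fit versus DMSO.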

Read-out in assay [11]: solute carrier (SLCO1B1), SLCO1B1 (gene 10599)
Description: LTEA_HepaRG_SLCO1B1: Life Technologies and Expression Analysis (LTEA) Assay for solute carrier (SLCO1B1) using HepaRG (AID 2283530). The method in brief:
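Gain or loss of SLCO1B1 mRNA is fitted against the 0.5% DMSO vehicle in human HepaRG liver cells treated 48 h at up to 100 uM in half-log steps. Expression comes from qRT-PCR normalized to endogenous controls.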

Read-out in assay [12]: sulfotransferase 2A1 (SULT2A1), SULT2A1 (gene 6822)
As to the kind of experiment: LTEA_HepaRG_SULT2A1: Life Technologies and Expression Analysis (LTEA) Assay for sulfotransferase 2A1 (SULT2A1) using HepaRG (AID 2283531). The method in brief:
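Cells were plated and cultured 48 h, switched to serum-free induction medium, then dosed in duplicate for 48 h (8 concentrations, max 100 uM). RNA was isolated and SULT2A1 expression measured by qRT-PCR; gain or loss of signal fitted relative to DMSO.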

Read-out in assay [13]: Transforming Growth Factor (TGFA), TGFA (gene 7039)
As to the kind of experiment: LTEA_HepaRG_TGFA: Life Technologies and Expression Analysis (LTEA) Assay for Transforming Growth Factor (TGFA) using HepaRG (AID 2283532). The method in brief:
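Differentiated HepaRG cells exposed 48 hours in serum-free induction medium, 0.5% DMSO vehicle, 8-point half-log series from 100 uM, in duplicate. TGFA mRNA by TaqMan qRT-PCR, normalised to ACTB, GAPDH, POLR2A; bidirectional fit versus DMSO.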

Read-out in assay [14]: Transforming Growth Factor (TGFB1), TGFB1 (gene 7040)
Description: LTEA_HepaRG_TGFB1: Life Technologies and Expression Analysis (LTEA) Assay for Transforming Growth Factor (TGFB1) Transporter using HepaRG (AID 2283533). Summed up: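 Expression change of TGFB1 in human HepaRG cells is measured after a 48 h chemical exposure, up to 100 uM in 0.5% DMSO vehicle. Curves are fitted in both directions relative to the DMSO baseline.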

Read-out in the next assay: TIMP1, TIMP1 (gene 7076)
As to the kind of experiment: LTEA_HepaRG_TIMP1: Life Technologies and Expression Analysis (LTEA) Assay for TIMP1 using HepaRG (AID 2283534).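 For outcome: TaqMan qRT-PCR signal normalized to ACTB GAPDH and POLR2A housekeeping genes.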 The method in brief:
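We dosed human liver HepaRG cultures for 48 hours with up to 100 uM test chemical and measured TIMP1 expression by qRT-PCR. Activity in either direction is fitted relative to the 0.5% DMSO vehicle.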

Read-out in assay [15]: Pyruvate Dehydrogenase Kinase 4 (PDK4), PDK4 (gene 5166)
Description: LTEA_HepaRG_PDK4: Life Technologies and Expression Analysis (LTEA) Assay for Pyruvate Dehydrogenase Kinase 4 (PDK4) using HepaRG (AID 2283525). Summed up:
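HepaRG cells plated 48 h, then switched to serum-free induction medium and exposed in duplicate for 48 h to 8 half-log concentrations from 100 uM in 0.5% DMSO. PDK4 mRNA measured by qRT-PCR, normalized to ACTB, GAPDH and POLR2A; bidirectional fit versus DMSO.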

Read-out in another assay: MYC, MYC (gene 4609)
As to the kind of experiment: LTEA_HepaRG_MYC: Life Technologies and Expression Analysis (LTEA) Assay for MYC using HepaRG (AID 2283518). The method in brief:
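Cells are thawed, plated and cultured 48 h, then treated for 48 h with test chemicals (eight half-log concentrations from 100 uM, 0.5% DMSO vehicle). RNA is isolated and MYC expression quantified by qRT-PCR against three housekeeping genes.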

Read-out in assay [16]: Phosphatase and tensin (PTEN), PTEN (gene 5728)
Description: LTEA_HepaRG_PTEN: Life Technologies and Expression Analysis (LTEA) Assay for Phosphatase and tensin (PTEN) using HepaRG (AID 2283523). Summed up: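 HepaRG cells, 48 h after plating, exposed in duplicate for 48 h in serum-free induction medium to 8 half-log concentrations up to 100 uM (0.5% DMSO). PTEN mRNA by qRT-PCR, normalized to ACTB, GAPDH, POLR2A; bidirectional fit versus DMSO.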

Calls of active or inactive are those of the source. Rule for the calls: active = hit-call score of the fitted dose curve at least 0.9, where 1 is the maximum; inactive = score below 0.9.

Chain of Nuclear factor erythroid 2-related factor 2 (Homo sapiens) (Q16236 whole entry, looked up): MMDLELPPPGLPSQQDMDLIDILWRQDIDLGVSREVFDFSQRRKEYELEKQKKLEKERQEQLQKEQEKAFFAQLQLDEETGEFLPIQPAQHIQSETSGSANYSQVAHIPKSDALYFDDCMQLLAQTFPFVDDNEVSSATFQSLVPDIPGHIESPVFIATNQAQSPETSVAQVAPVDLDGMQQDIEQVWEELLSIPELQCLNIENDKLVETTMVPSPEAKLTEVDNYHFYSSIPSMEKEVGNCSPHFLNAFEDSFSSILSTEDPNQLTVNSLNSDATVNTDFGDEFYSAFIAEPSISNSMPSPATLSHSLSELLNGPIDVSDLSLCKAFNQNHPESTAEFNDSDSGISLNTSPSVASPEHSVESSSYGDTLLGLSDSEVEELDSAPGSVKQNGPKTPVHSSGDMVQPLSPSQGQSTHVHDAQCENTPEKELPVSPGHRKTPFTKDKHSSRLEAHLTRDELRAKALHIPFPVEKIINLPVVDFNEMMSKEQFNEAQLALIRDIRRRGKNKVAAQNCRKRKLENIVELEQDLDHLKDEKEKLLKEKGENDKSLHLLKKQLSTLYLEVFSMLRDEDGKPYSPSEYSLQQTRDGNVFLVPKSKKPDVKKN
Chain of Signal transducer and activator of transcription 3 (Homo sapiens) (P40763 whole entry, looked up): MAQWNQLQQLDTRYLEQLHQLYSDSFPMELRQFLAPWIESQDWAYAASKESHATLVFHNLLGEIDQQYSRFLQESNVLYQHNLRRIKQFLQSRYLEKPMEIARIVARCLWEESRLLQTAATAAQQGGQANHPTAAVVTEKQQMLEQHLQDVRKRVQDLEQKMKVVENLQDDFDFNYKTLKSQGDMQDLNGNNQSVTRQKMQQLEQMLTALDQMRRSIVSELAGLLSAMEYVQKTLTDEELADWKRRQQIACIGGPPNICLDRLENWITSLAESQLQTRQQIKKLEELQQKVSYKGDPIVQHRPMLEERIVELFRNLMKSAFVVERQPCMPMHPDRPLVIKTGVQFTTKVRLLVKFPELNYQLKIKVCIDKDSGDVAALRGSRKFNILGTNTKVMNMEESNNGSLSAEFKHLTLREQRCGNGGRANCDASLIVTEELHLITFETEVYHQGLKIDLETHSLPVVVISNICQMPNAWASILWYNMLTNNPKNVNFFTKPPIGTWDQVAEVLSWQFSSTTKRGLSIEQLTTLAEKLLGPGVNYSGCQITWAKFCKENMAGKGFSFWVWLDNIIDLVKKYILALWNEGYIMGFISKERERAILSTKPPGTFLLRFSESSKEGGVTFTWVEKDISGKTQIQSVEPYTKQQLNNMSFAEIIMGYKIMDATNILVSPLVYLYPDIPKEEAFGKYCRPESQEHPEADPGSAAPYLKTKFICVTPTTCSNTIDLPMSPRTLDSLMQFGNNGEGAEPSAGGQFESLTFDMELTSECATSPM

On to `CC[C@@H]1C[C@H](N(Cc2cc(C(F)(F)F)cc(C(F)(F)F)c2)C(C)=O)c2cc(C(F)(F)F)ccc2N1C(=O)OC(C)C`, for which the outcome in assay [1], in [2], in assay [3], in [5], in [6] and in assay [7] was inactive. Also, the result in assay [8], in assay [9], in assay [10], in assay [11], in assay [12] and in assay [13] was inactive. Besides, the outcome in assay [14] is “inactive”; with TIMP1, TIMP1 (gene 7076), “inactive”. In assay [4], the concentration at half-maximal activity (AC50) was 11.6 µM (active).

In the case of `CN1C(=O)N(c2ccccc2Br)Cc2cnc(Nc3ccc4c(c3)OCC(CO)O4)nc21` (stereo unspecified), the AC50 in [1] is 31.8 µM (active); in assay [2], 63.2 µM (active); in assay [6], 35.2 µM (active); in assay [15], 50 µM (active); in [9], 12.2 µM (active); in [11], 80.9 µM (active). Besides, the half-maximal activity concentration (AC50) is 81.1 µM (active) in [12]; 24.2 µM (active) in assay [14]; 11.9 µM (active) with TIMP1, TIMP1 (gene 7076). In addition, the molecule was classed as inactive in assay [4], in assay [5], in assay [7], in assay [8] and in assay [13].

For `CCCCCCCCCCCC[N+](C)(C)C`, the AC50 in assay [1] was 82 µM (active); in [2], 75 µM (active); in the assay with MYC, MYC (gene 4609), 75.8 µM (active); in assay [4], 33.8 µM (active); in assay [6], 91 µM (active); in assay [8] it was 76.9 µM (active). In addition, the half-maximal activity concentration (AC50) in assay [11] was 88.1 µM (active); in assay [12], 93.5 µM (active); in assay [13], 77 µM (active); in assay [14] it was 50 µM (active); in the assay with TIMP1, TIMP1 (gene 7076), 83.4 µM (active). Moreover, the molecule was called inactive in assay [5], in assay [16], in assay [7], in assay [9] and in assay [10].

In the case of `O=C=NCCCCCCN=C=O`, the outcome is “inactive” in [1]; “inactive” in [2]; “inactive” in the assay with MYC, MYC (gene 4609); “inactive” in assay [3]; “inactive” in assay [4]; “inactive” in [5]. Also, the molecule was called inactive in assay [16], in assay [6], in assay [7], in assay [8], in [9] and in [11]. Further, the outcome in [12] is “inactive”; in [13], “inactive”; in assay [14], “inactive”; with TIMP1, TIMP1 (gene 7076), “inactive”.
